Assay outcomes deposited in PubChem BioAssay by National Center for Advancing Translational Sciences (NCATS).
The entries come from a sample that favours hits as a whole.
Pf Dd2 growth – qHTS Primary assay for Inhibitors of Plasmodium falciparum Dd2 growth in vitro. P. falciparum Dd2 growth, SYBR Green, 72 h. Potency, µM (top dose mostly 28.9 µM), for the others: top-dose activity, negative = inhibition, hits mostly inhibitors. hit rate 4.3% among 120,000; active = well fitted inhibition curve with a large enough effect;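 note: plate controls were DMSO vehicle for no effect and reference drug for full effect; nearly all actives have a fitted effect of over 65% in size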
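Readout: SYBR Green fluorescence, 485 nm excitation, 535 nm emission, after ~16 h lysis at 37C. Before that, Dd2-infected red cells (2.5% hematocrit) grew 72 h with compound, 29 uM top final concentration.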
The depositor's hits bear a star; i = inactive; [ ] = remark or other dose. Potency is the fitted concentration of half-maximal effect.

SMILES | Pf Dd2 growth
COC[C@@H]1CN(C(=O)c2cccc(C#N)c2)C[C@H]1c1ccccn1 | 2%
CCOC(=O)c1cnc2ccc(OCC)cc2c1NCCc1ccc(OC)c(OC)c1 | 4.5µM*
CCN(CC)C(=O)C[C@@H]1CCNC[C@@H]1Cc1cc(-c2ccc(C(C)(C)C)cc2)on1 | 4.5µM*
COCCN1C(=O)CC[C@]2(C(=O)NCc3ccc(OC)c(OC)c3)CCCC[C@@H]12 | -8%
CN(C)c1ncnc2sc3c(c12)CCN(Cc1ccc2cc[nH]c2c1)C3 | 1.3µM*
O=C(CCc1ccccc1)Nc1ccc([C@@H](O)[C@H]2COCC(=O)N2Cc2ccncc2)cc1 | i
Cc1ccc(NC(=O)C2CCN(c3cn[nH]c(=O)c3)C2)cc1 (stereo unspecified) | 2%
C=CCNC(=O)[C@@H]1Cc2cn(CC=C)c3cccc(c23)[C@H](CC(C)C)N1 | 14µM*
CCCCc1ncc(-c2nccn2Cc2noc(CC(C)C)n2)[nH]1 | -29%
CC(C)CC(=O)N1CCc2nnc([C@@H]3C[C@@H](O)CN3C)n2CC1 | 5%
COc1ccccc1Cc1nc(-c2nnn3c2COC(c2ccc(Cl)cc2)C3)no1 (stereo unspecified) | -22%
Cc1ccccc1NC(=O)c1cnc2c(c1)N(C(=O)CCc1ccccc1)CCC2 | i
Cc1ccccc1[C@H]1[C@@H](C(=O)NCCn2ccnc2)C[C@@](C)(C(=O)O)N1C | -2%
O=C(Nc1nccs1)c1ccc2c(c1)OCCN(C1CCC1)C2 | 7.9µM*
CCCn1cc(-c2ccncc2)cc1C(=O)NCc1ccc(C)o1 | -1%
COc1ccc(CN(C(=O)c2ccco2)c2ccc(CC(=O)NCCc3ccccc3)cc2)cc1 | 4µM*
Cc1ncsc1CN1C(=O)CO[C@H](c2ccc(NS(C)(=O)=O)cc2)[C@H]1CO | 31%[44.1 µM]
CCNC(=O)N1CCc2c(c(-c3nncn3-c3ccccc3)nn2C)C1 | 8%
O=C1CC(c2ccccc2)N(C(=O)CNC(=O)c2ccoc2)CCCCCCN1 (stereo unspecified) | -25%
CCc1ccc(Nc2nc(-c3ccccc3F)no2)cc1 | i
CCC1CCc2c(sc(NC(=O)C3c4ccccc4Oc4ccccc43)c2C(=O)OC)C1 (stereo unspecified) | 13µM*
COCCNC(=O)c1cc(-c2cnn(Cc3ccccc3)c2)cc2ncn(C)c12 | 25%[44.1 µM]
C[S+](=O)([O-])N1CCCC2(C1)C(=NC1CCCC1)NC(=O)N2c1cc(F)cc(F)c1 (stereo unspecified) | i
Cc1ccc(Nc2nc3c(S(=O)(=O)c4ccccc4)nnn3c3ccsc23)c(C)c1 | 18%
O=C(c1ccc(F)cc1)N1CCC2(CNc3ccccc3[S+](=O)([O-])N2)C1 (stereo unspecified) | -5%
SMILES | Pf Dd2 growth
O=C(c1cccnc1)N1CC[C@H](c2nc3ccccc3o2)C1 | -12%[44.1 µM]
COc1ncccc1-c1cc(-c2c(C)noc2C)c2cncn2c1 | 10µM*
Cc1ccc(C(=O)NC(C)c2nc(-c3ccccn3)no2)cc1N1CCNC1=O (stereo unspecified) | i
CC(C)N1CCCC2(CCN(S(=O)(=O)c3cccc(F)c3)C2)C1=O (stereo unspecified) | -5%
NC(=O)c1cnc2n1CCN(C(=O)CCNC(=O)c1ccc(F)cc1)C2 | 10%
COC1CCOC2(CCN(C(=O)Nc3cccc(F)c3)CC2)C1 (stereo unspecified) | i
COc1ccccc1-c1ccc(CN2CCN(c3ccc(Cl)nn3)C(=O)C2)cc1 | -12%
O[C@@H]1C[C@@H](c2nc(-c3ccc(C(F)(F)F)cc3)no2)N(Cc2cccc(OC(F)(F)F)c2)C1 | i
Cc1cccc(-c2noc([C@@H]3Cc4nc[nH]c4CN3C(=O)Nc3cccc(C#N)c3)n2)c1 | -27%[44.1 µM]
CCC(C)C(=O)N1CCc2c(c(C(=O)O)nn2CCCc2ccccc2)C1 (stereo unspecified) | -1%
CCC(=O)N1CCN(C2CCN(CCC(C)C)C2=O)CC1 (stereo unspecified) | -22%
N#Cc1cccc(CN2CCc3nc(N4CCOCC4)[nH]c(=O)c3CC2)c1 | i[5.79 µM]
Cc1ccn2c(C(=O)N3CC[C@@](C)(O)[C@@H](O)C3)nnc2n1 | 8%
CCOCc1nc(C2CCCN(C(=O)Cc3cccc(C)c3)C2)no1 (stereo unspecified) | 20%
O[C@H]1CC[C@@H](Cc2cc(-c3ccccn3)on2)O[C@@H]1CN(Cc1ccccc1)Cc1ccccc1 | i
COc1ccc(-c2ccc(COc3ccc4c(cnn4CCC(=O)O)c3)cc2)c(Cl)c1 | i
CCOc1ccccc1NC(=O)CN1C=C(C(=O)OC)C(C)=NS1(=O)=O | 15%
Cc1cc(-c2cccc(OC(C)C)c2)cnc1-n1cnnc1 | -2%
COc1cc(C(=O)Nc2ccc3nc(SCc4ccccc4)sc3c2)cc(OC)c1OC | i
CCNC(=O)[C@@H]1C[C@H](NC(=O)c2ccc(OC)o2)CN1Cc1nc(C)no1 | 0%
